# According to PubChem BioAssay (NCATS):
# Results filed as inconclusive are left out. Where a call stands in place of a potency, no number is given. Activity calls are given as the source filed them. Calls follow the shape of the dose curve; as a rule, active = well fitted inhibition curve with a large enough effect; inconclusive = small, poorly fitted or top-dose-only effect; inactive = flat fitted curve, though single readings scatter. Peptide text beside a SMILES is read from it.
# Test system: CP250
# Assay: qHTS profiling for inhibitors of Plasmodium falciparum proliferation (AID 504749); also: nearly all actives have a fitted effect of over 60% in size
# Settings: P. falciparum in erythrocytes, SYBR Green DNA, 72 h; series mostly up to 12.8 µM
# In short: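 Quantitative HTS: compounds pinned into medium, infected erythrocytes added (0.3% parasitemia, 2.5% hematocrit), 72 h culture at 37 C under 5% CO2. Saponin/Triton lysis with SYBR Green I, overnight RT, then fluorescence read.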
# Potency is read from the fitted curve at half-maximal effect.
row,Structure (SMILES),Potency
1,CN(C)CCCOC1C(C(O)CO)OC2OC(C)(C)O[C@@H]21 (stereo partly specified),inactive
2,CCC(C)C(=O)OC1CCC=C2C=CC(C)C(CCC3CC(O)CC(=O)O3)[C@@H]21 (stereo partly specified),inactive
3,CC(=O)OC1CCC2C3CCc4cc(O)ccc4C3CCC12C (stereo unspecified),inactive
4,CC[C@@]12CCCN3CCc4c(n(c5ccccc45)[C@](O)(C(=O)OC)C1)C32 (stereo partly specified),inactive
5,NC(C(=O)O)[C@@H]1CC(Cl)=NO1 (stereo partly specified),2820 nM (active)
6,CN1CC(=O)N=C1N,inactive
7,OCC1OC([S-])[C@H](O)C(O)C1O.[Au+] (stereo partly specified),inactive
8,CCC(CCC(C)C1CCC2C3CC=C4CC(O)CC[C@@]4(C)C3CC[C@@]12C)C(C)C (stereo partly specified),inactive
9,C[C@]12CCC(=O)C=C1CCC1C2C(=O)C[C@]2(C)C1CC[C@]2(O)C(=O)CO (stereo partly specified),inactive
10,OCC1O[C@H](OC2C(CO)O[C@@](O)(CO)C2O)C(O)C(O)C1O (stereo partly specified),inactive
11,CC1(C)OC2CO[C@]3(COS(N)(=O)=O)OC(C)(C)OC3C2O1 (stereo partly specified),inactive
12,CC1(C)OC2CC(=O)OC[C@@]23C1CC(=O)[C@]1(C)C3CC[C@@]2(C)C(c3ccoc3)OC(=O)C3O[C@@]321 (stereo partly specified),inactive
13,CCOC(=O)C1=CC(OC(CC)CC)C(NC(C)=O)C(N)C1 (stereo unspecified),inactive
14,COC(=O)C(Cc1ccccc1)NC(=O)C(N)CC(=O)O (stereo not drawn) (H-Asp-Phe-OMe; configuration not given here),inactive
15,C[C@]12C=CC(=O)C=C1CCC1C2C(O)C[C@]2(C)C1CC[C@]2(O)C(=O)CO (stereo partly specified),inactive
16,CC1(C)S[C@H]2C(NC(=O)[C@@H](N)c3ccc(O)cc3)C(=O)N2[C@@H]1C(=O)O (stereo partly specified),inactive
